Laboratory results reported in PubChem BioAssay (EPA / NIEHS).
“And” between values parts separate entries of the source, which are not always exact repeats. Equal entries are not always repeated. Records with an inconclusive call do not appear. The source made the active and inactive calls. How the source made its calls, unless noted: active means hit-call score of the fitted dose curve at least 0.9, where 1 is the maximum; inconclusive means response in the unintended direction; inactive means score below 0.9.

Tests used:
[1] = ACEA_ER_80hr: ACEA Biosciences xCELLigence Real-Time Cell Analysis on Estrogen Receptor Agonism for Proliferation (AID 2282667); settings: T47D proliferation, impedance (xCELLigence), 80 h
Procedure, shortened: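 T47D human breast cells were seeded on electrode plates, monitored overnight, then exposed continuously to compounds in eight-point 1:4 dilutions from 100 uM (max 0.5% DMSO). Impedance-based growth was read at 80 h, fitted upward relative to DMSO.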

[2] = APR_HepG2_CellCycleArrest_24hr: Apredica 24-hour HepG2 Assay for Cell Cycle Arrest (AID 2282905; active means hit-call score of the fitted dose curve at least 0.9, where 1 is the maximum; inactive means score below 0.9;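 further: cell cycle arrest scored as ratio of 2N to 4N nuclear DNA content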); settings: imaging, actives raise or lower the signal
Procedure, shortened: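 Compounds (0.39 to 200 uM, final DMSO 0.5% v/v) are applied to HepG2 cells for 24 hours; cells are then fixed, permeabilized and nuclei labeled with Hoechst 33342. Automated imaging measures DNA content, and activity is fitted in both directions against DMSO.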

SMILES	outcome [1]	outcome [2]	AC50 [1]	AC50 [2]
Cc1cccc([N+](=O)[O-])c1	inactive	inactive		
O=S(=O)(O)C(F)(F)C(F)(F)C(F)(F)C(F)(F)F	inactive	inactive		
CC(C)(c1ccccc1)c1ccc(O)cc1		inactive	483 nM (active) [middle of 4 runs]	
Cc1cccc(C)c1N	inactive	inactive		
COc1ccc(O)c(C(C)(C)C)c1		inactive	1.95 µM (active)	
Cc1ccccc1[N+](=O)[O-]	inactive	inactive		
Oc1ccc(Cl)cc1Cl	inactive	inactive		
O=C(NC(=O)c1cc(F)c(F)cc1Cl)Nc1cc(F)ccc1N1CCC(C(=O)O)CC1	inactive	inactive		
ClC1=C(Cl)[C@]2(Cl)[C@@H]3[C@@H](Cl)[C@H]4O[C@H]4[C@@H]3C1(Cl)C2(Cl)Cl	inactive			80.1 µM (active)
CCOP(=S)(OCC)SCSC(C)(C)C	inactive	inactive		
O=NN(c1ccccc1)c1ccccc1	inactive	inactive		
O=C(O)C(F)(F)C(F)(F)C(F)(F)C(F)(F)C(F)(F)C(F)(F)C(F)(F)C(F)(F)F	inactive			105 µM (active)
O=C(O)C(F)(F)C(F)(F)C(F)(F)C(F)(F)C(F)(F)F	inactive	inactive		
N#Cc1ccc(N(CC(N)=O)CC(F)(F)F)cc1C(F)(F)F	inactive	inactive		
CCOCCOC(C)=O	inactive	inactive		
Cc1cc(-c2ccc(N)c(C)c2)ccc1N		inactive	27 µM (active) and 9.92 µM (active)	
c1cc2ccc3cccc4ccc(c1)c2c34	inactive	inactive		
CCCCCCCCOC(=O)c1ccccc1C(=O)OCCCCCCCC		inactive	75.4 µM (active)	
CC1=C2C[C@H]3[C@@H](CC=C4C[C@@H](O)CC[C@@]43C)[C@@H]2CC[C@]12O[C@@H]1C[C@H](C)CN[C@H]1[C@H]2C	inactive	inactive		
C=CC(=O)NCNC(=O)C=C	inactive	inactive		
CC(c1ccc(O)cc1)(c1ccc(O)cc1)c1ccc(O)cc1		inactive	1.54 µM (active)	
O=C(O)C(F)(F)C(F)(F)C(F)(F)C(F)(F)C(F)(F)C(F)(F)C(F)(F)C(F)(F)C(F)(F)F	inactive	inactive		
CCC(C)(c1ccc(O)cc1)c1ccc(O)cc1		inactive	285 nM (active) [middle of 4 runs]	
c1ccc(-c2ccccc2)cc1	inactive	inactive		
COS(=O)(=O)OC	inactive	inactive		
Cc1cc2c3c(c1)C(c1ccccc1)=N[C@@H](NC(=O)c1ccncc1)C(=O)N3CC2	inactive	inactive		
Clc1ccc(Cl)cc1	inactive	inactive		
Cc1cc(O)ccc1Cl	inactive	inactive		
